Screening data as filed in PubChem.
TDP1 cell noCPT: qHTS for Inhibitors of human tyrosyl-DNA phosphodiesterase 1 (TDP1): qHTS in cells in absence of CPT. DT40 Tdp1-/- hTDP1 cells, no CPT, ATP luminescence, 48 h. Potency, µM (titrated, usually from 46.2 µM), for the others: at the top dose activity change, negative = growth inhibition, usual class: inhibitors. 420,000 compounds, 15% hits. AID 686978, 2013; note: potency is the fitted concentration of half-maximal effect; nearly all actives have a fitted effect of over 55% in size
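Stably hTDP1-transfected Tdp1-null chicken DT40 cells were treated with library compounds minus camptothecin and grown for at least 48 hr at 37 °C, after which cellular ATP was quantified by luminescence.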
HT1080-NT tox: kills 2HG-producing HT-1080-NT fibrosarcoma cells; 360,000 compounds, 1.6% hits; Potency, µM (series often up to 46.1 µM), for the others: at the highest dose activity, negative = less viability, hits mostly cytotoxic; AID 686970; HT-1080-NT fibrosarcoma viability, CellTiter-Glo ATP luminescence, 48 h;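 note: NT is the 2HG producing partner of a matched IDH1 knockdown line; potency is the fitted concentration of half-maximal effect; 0% = DMSO-treated cells and -100% = media-only wells without cells; nearly all actives have a fitted effect of over 55% in size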
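Luminescent CellTiter-Glo readout after 48 hours of compound exposure at 37 degrees C defined viability of HT-1080-NT cells. Activity was normalized to DMSO wells and cell-free media wells; concentration-response curves were fitted and assigned curve classes.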
HT1080 IDH1KD tx: HT-1080 IDH1 knockdown cell toxicity (counter line) | 360,000 compounds, 2% hits | Potency, µM (top dose mostly 46.1 µM), inactives show at the highest dose activity, negative = toxicity, hits mostly cytotoxic | HT-1080 IDH1 knockdown viability, ATP luminescence, 48 h;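 note: potency is the fitted concentration of half-maximal effect; 0% = DMSO wells and -100% = cell-free medium wells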
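HT-1080-IDH1KD cells (IDH1 knocked down), 750/well in RPMI with 5% FBS, treated with compound 48 h at 37 degrees C. Viability by CellTiter-Glo luminescence, normalised to DMSO and no-cell wells; concentration-response curves classed.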
IL-1B inflam inh: inhibitors of inflammasome signaling (IL-1 beta secretion) | THP-1 LPS/ATP IL-1B secretion, AlphaLISA, 16 h; active compounds read low | activity change, % at 57.5 µM | 360,000 compounds, 4.7% hits | AID 743279; in the data active = activity change below about -50%; inconclusive = mostly about -30% to -49%
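Secreted IL-1B measured by AlphaLISA bead assay after 16 h compound exposure of THP-1 cells; compounds (final up to 57.5 uM) added 1 h before LPS (250 ng/mL) and ATP (1.25 mM) stimulation; lower signal means less secretion.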
ELG1 DNA repair: blocks ELG1-dependent DNA repair in HEK293T cells | HEK293T ELG1-luciferase reporter, luminescence, 16 h; DNA damage induced by 5-fluorouridine | Potency, µM (highest dose often 46.1 µM), without a hit: top-dose activity change, negative = inhibition, usual class: inhibitors | 330,000 compounds, 2.3% hits; note: potency is the fitted concentration of half-maximal effect; nearly all actives have a fitted effect of over 55% in size
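5-Fluorouridine DNA damage + compound/DMSO, 2,000 cells/well, 16 h, 37 °C/5% CO2. ONE-Glo, 30 min RT, luminescence. Readout = decrease in reporter signal.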
TDP1 cell CPT: DT40-hTDP1 cell growth loss with CPT. chicken DT40 Tdp1-/-;hTDP1 cells + 20 nM CPT, ATP luminescence, 48 h. Potency, µM (titrated, usually from 46.2 µM), without a hit: at the highest dose activity change, negative = growth inhibition, most hits filed as inhibitors. 420,000 compounds, 12% hits. AID 686979; note: potency is the fitted concentration of half-maximal effect; nearly all actives have a fitted effect of over 55% in size
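Chicken DT40 Tdp1-/- cells stably complemented with human TDP1 were seeded at 400 cells/well in medium containing 20 nM camptothecin, exposed to pin-transferred compounds, and grown at 37 °C for at least 48 hr. Viability was read as ATP luminescence.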
Starred values were filed as active, the others as inactive; ? = inconclusive; . = not tested or not shown; [ ] = dose if it differs, or a comment. This is a sample that favours compounds with a hit; in the whole collection about 19% have one here. Unless noted, calls come from the whole dose curve; as a rule, active = well fitted curve in the direction sought with a large enough effect; inconclusive = small, poorly fitted or top-dose-only effect, or another doubt; inactive = no such curve, though single readings can be large; an effect the other way counts as inactive or inconclusive. Unless noted, % is set by controls: 0 for no effect and ±100 for the full control effect.

SMILES	TDP1 cell noCPT	HT1080-NT tox	HT1080 IDH1KD tx	IL-1B inflam inh	ELG1 DNA repair	TDP1 cell CPT
COc1ccc(CN2C(=O)c3ccccc3C2=O)cc1C(=O)Nc1ccccc1N1CCOCC1	16.4µM*	-8.5%	-12.2%	76.6	?	?
CC(=NO)C1CCC2C3CCC4CC(=NO)CCC4(C)C3C(C)(O)CC12C (stereo not given)	14.6µM*	8.6%	16.1%	23.9	.	?
COc1ccc(OC)c(-n2c(=O)[nH]c3cc(C(=O)NCCc4ccc(OC)c(OC)c4)ccc3c2=O)c1	?	.	.	.	.	-27.6%
COc1ccc(-c2cn(Cc3ccc4ccccc4c3)nn2)cc1	-17.1%	20.3%	-0.2%	17.4	?	?
COc1cc2c(cc1OC)CN(C(=O)/C=C/c1ccc(F)cc1)CC2	?	-1.5%	-1.6%	-13.2	-16.1%	?
Cc1ccc(S(=O)(=O)N2CCCCC2)cc1NC(=O)CN1CCCC1c1cccs1 (stereo not given)	-23.7%	0.2%	-0.7%	24.3	.	-25.0%
CN(C(=O)C1CCN(S(=O)(=O)c2cccs2)CC1)C1CCCCC1	-16.1%	0.9%	3.9%[9.24 µM]	12.2	5.3%	-17.1%
NC(=O)c1ccc(Nc2nc(C(N)COCc3ccccc3)cs2)cc1 (stereo not given)	?	-0.8%	1.6%	-4.6	.	?
COc1ccccc1N(CC(=O)Nc1ccccc1C(=O)N1CCOCC1)S(C)(=O)=O	13.7%	7.0%	15.9%	3.8	22.0%	4.6%
C#CCCc1ccccc1/C=[N+](/C)[O-]	?	-5.7%	-0.8%	48.7	?	23.1µM*
COc1cc(Cn2c3ccc(NC(=O)NCCc4ccccc4)cc3c(=O)n2C)ccc1F	?	-16.5%	-12.2%	-5.1	.	?
CCOC(=O)N1CCN(CCC(=O)Nc2cccc(Cl)c2C)CC1	?	3.8%	0.3%	0.0	8.6%	-24.5%
O=S(=O)(c1ccc(Cl)cc1)N1CCCC(c2nc(-c3ccc(F)cc3)no2)C1 (stereo not given)	?	14.3%	11.2%	-26.3	23.4%	14.6µM*
CCSc1cnn(-c2ccccc2)c(=O)c1Cl	?	?	?	-93.9*	.	5.7%
C/C(=N\NC(=O)c1cc2ccccc2cc1O)c1ccccn1	1.3µM*	?	?	69.8	?	1.16µM*
COC(=O)c1cnc(Oc2ccc(NC(=O)NC(=O)c3ccccc3Cl)cc2)cc1C(F)(F)F	4.11µM*	2.5%	0.0%	7.5	-17.6%	?
COc1ccc2c(=O)c3c(=O)n(Cc4ccco4)c(-c4ccccc4)nc3oc2c1	?	1.3%	4.4%	-17.0	?	-5.2%
CCc1ccccc1Nc1nn2c(=O)c3ccc(C(=O)Nc4ccc(OC)cc4)cc3nc2s1	13µM*	.	.	.	.	20.6µM*
O=C(Nc1ccc2oc(-c3cc(Br)ccc3Cl)nc2c1)c1ccc2ccccc2c1	11.6µM*	.	.	.	.	16.4µM*
O=C(Nc1ccccc1F)c1ccc(Cn2nc(N3CCN(c4ccccc4)CC3)ccc2=O)o1	14.6µM*	.	.	.	.	23.1µM*
COc1cc(C(O)c2nc(-c3ccccc3OC)cs2)ccc1F (stereo not given)	?	?	0.0%	-9.5	.	?
COc1ccc(C2CC2/C(=N/O)c2ccccn2)cc1 (stereo not given)	?	-16.3%	-4.7%	1.7	6.1%	13µM*
OCCOCCn1c(C(CO)Nc2nc(-c3ccc(Cl)cc3)cs2)nc2ccccc21 (stereo not given)	18.4µM*	-19.8%	-20.3%	?	.	29.1µM*
CSc1nnc(CNC(=O)c2c(-c3ccccc3)noc2C)n1-c1ccc(F)cc1	-14.6%	.	.	.	.	3.6%
CN1CCN(C(c2ccc(C(F)(F)F)cc2)c2ccc3cccnc3c2O)CC1 (stereo not given)	8.2µM*	-21.3%	?	-85.0*	-2.0%	8.2µM*
SMILES	TDP1 cell noCPT	HT1080-NT tox	HT1080 IDH1KD tx	IL-1B inflam inh	ELG1 DNA repair	TDP1 cell CPT
CCCC(=O)Nc1nc2ccc(OC)cc2s1	?	2.6%	-0.4%	10.8	?	14.6µM*
Cc1ccc(C)c(Nc2nnc(-c3ccc(C)c(S(=O)(=O)NCC4CCCO4)c3)c3ccccc23)c1 (stereo not given)	5.17µM*	.	.	.	.	18.4µM*
C[C@H](CO)N1C[C@H](C)[C@@H](CN(C)C(=O)Nc2ccccc2F)OCc2cnnn2CCCC1=O	13.7%	8.7%	-0.6%	14.5	.	8.1%
O=C(O)CCCCCN1C(=O)C(O)=C(C(=O)/C=C/c2ccccc2)C1c1ccccc1[N+](=O)[O-] (stereo not given)	-1.7%	10.8%	1.0%	22.8	15.1%	-13.6%
O=C1CCCc2ccccc2N1Cc1cccc(Cl)c1	9.2µM*	-13.7%	-23.8%	3.3	-2.3%	?
Cc1cc(O)c(C(C)C)cc1N=Cc1ccccc1[N+](=O)[O-]	3.26µM*	?	16.4µM*	-14.8	.	5.17µM*
O=C(c1ccc(-c2ccccc2)cc1)N1CCN(c2ccccn2)CC1	-3.0%	2.0%	6.2%	-3.2	-15.7%	-12.3%
COc1ccc(S(=O)(=O)Nc2ccc3c(c2)N(C(C)=O)CCC3)cc1	16.4µM*	-22.0%	-18.4%	7.7	28.8%	18.4µM*
C[C@@H]1CN([C@H](C)CO)C(=O)CCCn2nncc2CO[C@@H]1CN(C)C(=O)Nc1ccnc(N2CCOCC2)c1	-0.4%	11.4%	4.2%	7.0	.	4.7%
COc1ccccc1-n1c(=O)c2c3c(sc2n(Cc2ccccc2F)c1=O)CN(C(C)=O)CC3	-9.4%	.	.	.	.	-22.4%
CCOCCCNC(=O)/C(C#N)=C/c1cc(C)c(O)c(C)c1	23.1µM*	-12.2%	-16.2%	14.0	13.3%	?
COc1cc(C(=O)N[C@H](C(=O)NC2CCCc3ccccc32)C(C)C)cc(OC)c1OC (stereo not given in full)	?	-11.2%	-4.5%	4.5	20.6µM*	-20.6%
O=C(NCc1ccco1)C1CCCN(c2nnc(-n3cccc3)s2)C1 (stereo not given)	3.3%	2.59µM*	?	-11.3	1.3%	-5.2%
C/C(=N\NC(=O)c1ccccc1-n1cccc1)c1ccccn1	1.84µM*	?	?	111.8	.	2.06µM*
CC1O[C@@H](O[C@@H]2C(O)C[C@H](O[C@@H]3C(O)C[C@@H](OC4CC[C@@]5(C)C6CC(O)[C@@]7(C)C(C8=CC(=O)OC8)CC[C@@]7(O)C6CC[C@@H]5C4)OC3C)OC2C)CC(O)[C@H]1O (stereo not given in full)	1.84µM*	.	.	.	.	3.26µM*
CC(C)(C)n1cn[nH]c1=S	-5.6%	13.5%	5.9%	20.9	2.3%	3.9%
Cc1cccc(CNc2ccc(S(=O)(=O)N3CCCCC3)cc2)c1	?	-4.9%	1.5%	-22.9	-8.1%	20.6µM*
Cc1cn([C@H]2C[C@H](O)[C@@H](/C=C/C(=O)N3CCN(Cc4ccc(F)cc4)CC3)O2)c(=O)[nH]c1=O	6.7%	10.0%	11.8%	-12.0	.	-0.7%
CCOc1ccccc1NC(=O)c1sc2nc(-c3ccc(OC)cc3)ccc2c1N	13µM*	.	.	.	.	20.6µM*
CCOc1ccc(-c2cnc(NCc3cccc4ccccc34)n2CCOC)cc1	4.61µM*	?	?	-94.9*	-1.9%	?
